# PubChem BioAssay (Tox21)
# Several values for one entry are separate records, joined by “and”; a condition that tells them apart may be missing. Equal entries are not always repeated. Inconclusive results are not listed. Where a call stands in place of a potency, no number is given. Some compounds were tested as several samples or in several runs, with calls that do not always agree. Activity calls are given as the source filed them. Calls follow the shape of the full dose curve.
# Legend:
# [1] = biological target: Acetylcholinesterase (Homo sapiens) (UniProt P22303); assay: Acetylcholinesterase (AChE) small molecule antagonists: colormetric cell-based qHTS assay (AID 1347395); also: nearly all actives have a fitted effect of over 30% in size; also: potency is read from the fitted curve at half-maximal effect
# Acetylcholinesterase (Homo sapiens), sequence (P22303 whole entry, looked up): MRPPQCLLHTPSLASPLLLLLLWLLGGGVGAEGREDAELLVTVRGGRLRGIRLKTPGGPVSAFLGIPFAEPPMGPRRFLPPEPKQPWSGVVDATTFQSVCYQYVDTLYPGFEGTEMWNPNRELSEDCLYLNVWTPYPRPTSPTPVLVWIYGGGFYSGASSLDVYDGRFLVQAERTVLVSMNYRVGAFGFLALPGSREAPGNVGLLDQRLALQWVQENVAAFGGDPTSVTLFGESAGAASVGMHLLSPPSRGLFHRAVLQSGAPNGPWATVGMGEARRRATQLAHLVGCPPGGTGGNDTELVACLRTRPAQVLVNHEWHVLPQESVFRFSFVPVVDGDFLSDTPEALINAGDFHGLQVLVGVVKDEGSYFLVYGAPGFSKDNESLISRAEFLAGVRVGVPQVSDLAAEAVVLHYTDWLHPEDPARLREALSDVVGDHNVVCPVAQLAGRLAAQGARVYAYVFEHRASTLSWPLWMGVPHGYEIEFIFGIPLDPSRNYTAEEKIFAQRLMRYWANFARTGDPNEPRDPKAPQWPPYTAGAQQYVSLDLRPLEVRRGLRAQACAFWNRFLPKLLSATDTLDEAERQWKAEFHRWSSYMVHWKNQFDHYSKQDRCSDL
# Method in brief: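 SH-SY5Y cells; cpd 30 min 37 C; + DTNB/acetylthiocholine, 90 min 37 C; colorimetric thiocholine read; qHTS.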
# [2] = biological target: Acetylcholinesterase (Homo sapiens) (UniProt P22303); assay: Acetylcholinesterase (AChE) small molecule antagonists: enzyme-based qHTS assay (AID 1347397); settings: Potency: AChE enzyme activity inhibition; outcome: AChE enzyme activity inhibition; also: nearly all actives have a fitted effect of over 55% in size; also: potency is read from the fitted curve at half-maximal effect
# Method in brief: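 Recombinant human AChE (50 mU/mL) preincubated with compound 30 min at room temperature; acetylthiocholine plus DTNB then added, and thiocholine formation read colorimetrically after 10 min at room temperature. DMSO served as vehicle control.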
# [3] = biological target: Acetylcholinesterase (Homo sapiens) (UniProt P22303); assay: Acetylcholinesterase (AChE) small molecule antagonists: fluorescence cell-based qHTS assay (AID 1347398); settings: Potency: AChE activity; outcome: AChE activity; also: nearly all actives have a fitted effect of over 50% in size; also: potency is read from the fitted curve at half-maximal effect
# Method in brief: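 SH-SY5Y cells (2000/well), attached overnight, incubated with compound 30 min at 37 C. Acetylthiocholine plus Thiolite Green then added for 40 min at room temperature. Thiocholine fluorescence (Ex/Em 490/520 nm) reports cellular AChE activity.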
# [4] = biological target: Acetylcholinesterase (Homo sapiens) (UniProt P22303); assay: Acetylcholinesterase (AChE) small molecule antagonists: enzyme-based qHTS assay with human liver microsomes (AID 1347399); settings: Potency: qHTS inhibition; outcome: qHTS inhibition; also: nearly all actives have a fitted effect of over 60% in size
# Method in brief: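 Recombinant human AChE (50 mU/mL in the enzyme mix) and human liver microsomes (0.25 mg/mL final) were preincubated with compound and NADPH (0.25 mg/mL final) for 30 min at 37 C. Acetylthiocholine/DTNB was then added; thiocholine was read colorimetrically after 10 min at room temperature.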
compound,measurement,setting,value
Cc1cc(S(=O)(=O)O)c(N)cc1Cl,Potency,[1],inactive
same,Potency,[2],inactive
same,Potency,[3],inactive
same,Potency,[4],inactive
c1ccc2cnccc2c1,Potency,[1],inactive
same,Potency,[2],inactive
same,Potency,[3],inactive
same,Potency,[4],inactive
OCc1ccc(Cl)cc1Cl,Potency,[1],inactive
same,Potency,[2],inactive
same,Potency,[3],inactive
same,Potency,[4],inactive
O=C(Oc1ccccc1)Oc1ccccc1,Potency,[1],inactive
same,Potency,[2],inactive
same,Potency,[3],inactive
same,Potency,[4],inactive
Cc1cc(Cc2cc(C)cc(C(C)(C)C)c2O)c(O)c(C(C)(C)C)c1,Potency,[1],inactive
same,Potency,[2],inactive
same,Potency,[3],inactive
same,Potency,[4],inactive
O=C(/C=C/c1ccc(O)c(O)c1)O[C@@H](C(=O)O)[C@@H](OC(=O)/C=C/c1ccc(O)c(O)c1)C(=O)O,Potency,[1],inactive
same,Potency,[2],inactive
same,Potency,[3],inactive
same,Potency,[4],inactive
[Cl][Bi]([Cl])([c]1ccccc1)([c]1ccccc1)[c]1ccccc1,Potency,[1],inactive
same,Potency,[2],inactive
same,Potency,[3],inactive
same,Potency,[4],inactive
O=C(O)c1ccc(Cl)c(Cl)c1,Potency,[1],inactive
same,Potency,[2],inactive
same,Potency,[3],inactive
same,Potency,[4],inactive
CC(C)COC(=O)CCCCC(=O)OCC(C)C,Potency,[1],inactive
same,Potency,[2],inactive
same,Potency,[3],inactive
same,Potency,[4],inactive
OCCOCCOCCOCCO,Potency,[1],inactive
same,Potency,[2],inactive
same,Potency,[3],inactive
same,Potency,[4],inactive
NC(N)=NCCC[C@H](N)C(=O)O,"activity, negative = inhibition",[1],5.24% [at 10.5 µM] (inactive)
same,"activity change, negative = inhibition",[2],-0.554% [at 10.5 µM] (inactive)
same,"activity change, negative = inhibition",[3],6.4% [at 10.5 µM] (inactive)
same,"activity change, negative = inhibition",[4],-0.0087% [at 10.5 µM] (inactive)
O=C(O)c1ccccc1Cl,Potency,[1],inactive
same,Potency,[2],inactive
same,Potency,[3],inactive
same,Potency,[4],inactive
COc1cc(C(=O)N2CCCCCCC2)cc(OC)c1OC,Potency,[1],inactive
same,Potency,[2],inactive
same,Potency,[3],inactive
same,Potency,[4],inactive
C1COC(NC(C2CC2)C2CC2)=N1,Potency,[1],inactive
same,Potency,[2],inactive
same,Potency,[3],inactive
same,Potency,[4],inactive
COc1cc(NS(=O)(=O)c2ccc(N)cc2)ncn1,Potency,[1],inactive
same,Potency,[2],inactive
same,Potency,[3],inactive
same,Potency,[4],inactive
NC(CO)(CO)CO,outcome,[1],inactive
same,outcome,[2],inactive
same,outcome,[3],inactive
same,outcome,[4],inactive
CC1=CC[C@H](C(C)C)C=C1,Potency,[1],inactive
same,Potency,[2],inactive
same,Potency,[3],inactive
same,Potency,[4],inactive
O=C(O)c1ccccc1,Potency,[1],3.74 µM (active) and inactive
same,Potency,[2],inactive
same,Potency,[3],inactive
same,Potency,[4],inactive
Cc1cc(C(C)(C)C)c(O)c(C)c1CC1=NCCN1,Potency,[1],inactive
same,Potency,[2],inactive
same,Potency,[3],inactive
same,Potency,[4],inactive
CNS(=O)(=O)CCc1ccc2[nH]cc(C3CCN(C)CC3)c2c1,Potency,[1],inactive
same,Potency,[2],inactive
same,Potency,[3],inactive
same,Potency,[4],inactive
CS(C)(=O)=O,Potency,[1],inactive
same,Potency,[2],inactive
same,Potency,[3],inactive
same,Potency,[4],inactive
C=CC(=O)OCCOC(=O)CCC(=O)O,Potency,[1],inactive
same,Potency,[2],inactive
same,Potency,[3],inactive
same,Potency,[4],inactive
COc1cccc(OC)c1C(=O)N[C@@H]1C(=O)N2[C@@H]1SC(C)(C)[C@@H]2C(=O)O,Potency,[1],inactive
same,Potency,[2],inactive
same,Potency,[3],inactive
same,Potency,[4],inactive
CCCCCCCCCCCCCCCO,Potency,[1],inactive
same,Potency,[2],inactive
same,Potency,[3],inactive
same,Potency,[4],inactive
C=C[C@H]1CN2CC[C@H]1C[C@@H]2[C@@H](O)c1ccnc2ccc(OC)cc12,Potency,[1],inactive
same,Potency,[2],inactive
same,Potency,[3],inactive
same,Potency,[4],inactive
O=c1[nH]c2ccc(Cl)cc2o1,Potency,[1],inactive
same,Potency,[2],inactive
same,Potency,[3],inactive
same,Potency,[4],inactive
CCO[Si](CCCCl)(OCC)OCC,Potency,[1],inactive
same,Potency,[2],inactive
same,Potency,[3],inactive
same,Potency,[4],inactive
CC(C)(CO)C(O)C(=O)NCCCO (stereo not given),Potency,[1],inactive
same,Potency,[2],inactive
same,Potency,[3],inactive
same,Potency,[4],inactive
CNCCC(Oc1ccccc1OC)c1ccccc1 (stereo not given),Potency,[1],inactive
same,Potency,[2],inactive
same,Potency,[3],inactive
same,Potency,[4],inactive
CC(COC(=O)c1ccccc1)OC(=O)c1ccccc1 (stereo not given),Potency,[1],inactive
same,Potency,[2],inactive
same,Potency,[3],inactive
same,Potency,[4],inactive
Nc1ncn([C@@H]2O[C@H](CO)[C@@H](O)[C@H]2O)c(=O)n1,Potency,[1],inactive
same,Potency,[2],inactive
same,Potency,[3],inactive
same,Potency,[4],inactive
CCCCCCCCCCCC,Potency,[1],inactive
same,Potency,[2],inactive
same,Potency,[3],inactive
same,Potency,[4],inactive
CCCCNc1ccc(NCCCC)c2c1C(=O)c1ccccc1C2=O,"activity, negative = inhibition",[1],-1.89% [at 23.6 µM] (inactive)
same,"activity change, negative = inhibition",[2],-0.954% [at 23.6 µM] (inactive)
same,"activity change, negative = inhibition",[3],1.62% [at 23.8 µM] (inactive)
same,"activity change, negative = inhibition",[4],-2.27% [at 23.6 µM] (inactive)
O=C1OC2(c3ccc(O)cc3Oc3cc(O)ccc32)c2ccccc21,Potency,[1],inactive
same,Potency,[2],inactive
same,Potency,[3],inactive
same,Potency,[4],inactive
CC(C)C(=O)Nc1ccc([N+](=O)[O-])c(C(F)(F)F)c1,Potency,[1],inactive
same,Potency,[2],inactive
same,Potency,[3],inactive
same,Potency,[4],inactive
CCCCC(CC)COCC1CO1 (stereo not given),Potency,[1],inactive
same,Potency,[2],inactive
same,Potency,[3],inactive
same,Potency,[4],inactive
Cc1ncc([N+](=O)[O-])n1C,Potency,[1],inactive
same,Potency,[2],inactive
same,Potency,[3],inactive
same,Potency,[4],inactive
CC(O)C(=O)O (stereo not given),Potency,[1],inactive
same,Potency,[2],inactive
same,Potency,[3],inactive
same,Potency,[4],inactive
O=C(O)Cc1ccc(Cl)cc1Cl,Potency,[1],inactive
same,Potency,[2],inactive
same,Potency,[3],inactive
same,Potency,[4],inactive
Cl[Si](Cl)(c1ccccc1)c1ccccc1,Potency,[1],inactive
same,Potency,[2],inactive
same,Potency,[3],inactive
same,Potency,[4],inactive
O=C1c2ccccc2C(=O)c2c1ccc(O)c2O,Potency,[1],inactive
same,Potency,[2],inactive
same,Potency,[3],inactive
same,Potency,[4],inactive
CC1=C(Br)C(=O)C(Br)=C/C1=C(/c1ccccc1S(=O)(=O)O)c1cc(Br)c(O)c(Br)c1C,Potency,[1],inactive
same,Potency,[2],inactive
same,Potency,[3],inactive
same,Potency,[4],inactive
CC(=O)N/N=C/c1ccc([N+](=O)[O-])o1,Potency,[1],inactive
same,Potency,[2],inactive
same,Potency,[3],inactive
same,Potency,[4],inactive
c1ccc2c(c1)-c1ccc3ccc4cccc5cc-2c1c3c45,Potency,[1],inactive
same,Potency,[2],inactive
same,Potency,[3],inactive
same,Potency,[4],inactive
CC(C)c1ccc(C(=O)N=C(N)N)cc1S(C)(=O)=O,outcome,[1],inactive
same,outcome,[2],inactive
same,outcome,[3],inactive
same,outcome,[4],inactive
NC(=O)c1ccccc1O,Potency,[1],inactive
same,Potency,[2],inactive
same,Potency,[3],inactive
same,Potency,[4],inactive
CN(C)c1ccc(C(=C2C=CC(=[N+](C)C)C=C2)c2ccc(N(C)C)cc2)cc1,Potency,[1],70.6 µM (active)
same,Potency,[2],25.1 µM (active) and 35.6 µM (active) and 30.9 µM (active)
same,Potency,[3],19.9 µM (active) and 44.8 µM (active) and 15.5 µM (active)
same,Potency,[4],inactive
CCCCCCCCCCCCCC(=O)O,Potency,[1],inactive
same,Potency,[2],inactive
same,Potency,[3],inactive
same,Potency,[4],inactive
CCOC(=O)c1cc(=O)c2c(OCC(COc3cccc4oc(C(=O)OCC)cc(=O)c34)OC(=O)[C@@H](N)CCCCN)cccc2o1,Potency,[1],inactive
same,Potency,[2],inactive
same,Potency,[3],inactive
same,Potency,[4],inactive
C/C(=C\c1ccc(C(=O)O)cc1)c1ccc2c(c1)C(C)(C)CCC2(C)C,Potency,[1],inactive
same,Potency,[2],inactive
same,Potency,[3],inactive
same,Potency,[4],inactive
NC(=O)c1cn(Cc2c(F)cccc2F)nn1,Potency,[1],inactive
same,Potency,[2],inactive
same,Potency,[3],inactive
same,Potency,[4],inactive
CC(CNC1CCCCC1)OC(=O)c1ccccc1 (stereo not given),Potency,[1],inactive
same,Potency,[2],inactive
same,Potency,[3],inactive
same,Potency,[4],inactive
CO[C@@H]1[C@@H](OC)[C@H](C)[C@@](O)(CC(=O)O)O[C@H]1[C@H](C)[C@H]1O[C@@]2(CC[C@@](C)([C@H]3CC[C@@](C)([C@@H]4O[C@@H]([C@H]5O[C@](C)(O)[C@H](C)C[C@@H]5C)C[C@@H]4OC4C[C@H](OC)[C@@H](OC)[C@H](C)O4)O3)O2)C[C@H](O)[C@H]1C (stereo not given in full),Potency,[1],inactive
same,Potency,[2],inactive
same,Potency,[3],inactive
same,Potency,[4],inactive
CCOC(=O)CC(CC(=O)OCC)(OC(C)=O)C(=O)OCC,Potency,[1],inactive
same,Potency,[2],inactive
same,Potency,[3],inactive
same,Potency,[4],inactive
C=Cc1ccncc1,Potency,[1],inactive
same,Potency,[2],inactive
same,Potency,[3],inactive
same,Potency,[4],inactive
CC1=CC(C)(C)Nc2ccccc21,Potency,[1],inactive
same,Potency,[2],inactive
same,Potency,[3],inactive
same,Potency,[4],inactive
OCC1(CO)COCOC1,Potency,[1],inactive
same,Potency,[2],inactive
same,Potency,[3],inactive
same,Potency,[4],inactive
CC[C@H](C)COC(=O)/C=C/c1ccc(N=Cc2ccc(OC)cc2)cc1,Potency,[1],inactive
same,Potency,[2],inactive
same,Potency,[3],inactive
same,Potency,[4],inactive
COCCOCCOCCO,Potency,[1],inactive
same,Potency,[2],inactive
same,Potency,[3],inactive
same,Potency,[4],inactive
c1ccc2scnc2c1,Potency,[1],inactive
same,Potency,[2],inactive
same,Potency,[3],inactive
same,Potency,[4],inactive
